# Hit rate of the full screen: of about 5,500 compounds, about 2,000 (36%) were called active. Inconclusive results (about 18%) are left out. The list shows a part of the results. Unmarked numbers belong to inactive results. Cut-off read from the data, not from the text of the source: active = normalized growth mostly below about 0.91 (no sharp cut-off); inconclusive = no clear call, values can overlap the other calls; inactive = mostly above about 0.92.
# Test: chemical genetic growth profiling, strain panel (AID 1159580);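 note: tested at 20 µM; growth read once vehicle control cultures reached saturation at 30 °C; 1 = growth at the plate median or of vehicle wells; lower values mean less growth of the strain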
# Conditions: growth OD
# [1] = S. cerevisiae deletion strains, locus YDL101C, strain DUN1, active compounds read low
# [2] = S. cerevisiae deletion strains, locus YHR030C, strain SLT2, active compounds read low
compound,measurement,setting,value
O=C(NNC(=O)c1csc(-c2cccs2)n1)c1ccc(C(F)(F)F)cc1,normalized growth,"S. cerevisiae deletion strains, locus YAR019C, strain CDC15, active compounds read low",0.972
same,normalized growth,"S. cerevisiae deletion strains, locus YBL105C, strain PKC1, active compounds read low",0.967
same,normalized growth,"S. cerevisiae deletion strains, locus YBR135W, strain CKS1, active compounds read low",0.955
same,normalized growth,"S. cerevisiae deletion strains, locus YBR136W, strain MEC1, active compounds read low",0.979
same,normalized growth,"S. cerevisiae deletion strains, locus YBR160W, strain CDC28, active compounds read low",0.965
same,normalized growth,"S. cerevisiae deletion strains, locus YDL017W, strain CDC7, active compounds read low",0.961
same,normalized growth,"S. cerevisiae deletion strains, locus YDL028C, strain MPS1, active compounds read low",0.958
same,normalized growth,[1],0.901 (active)
same,normalized growth,"S. cerevisiae deletion strains, locus YDL108W, strain KIN28, active compounds read low",0.972
same,normalized growth,"S. cerevisiae deletion strains, locus YDL132W, strain cdc53, active compounds read low",0.946
same,normalized growth,"S. cerevisiae deletion strains, locus YDL214C, strain PRR2, active compounds read low",0.657 (active)
same,normalized growth,"S. cerevisiae deletion strains, locus YDR052C, strain DBF4, active compounds read low",0.964
same,normalized growth,"S. cerevisiae deletion strains, locus YDR054C, strain cdc34, active compounds read low",0.961
same,normalized growth,"S. cerevisiae deletion strains, locus YDR226W, strain ADK1, active compounds read low",0.967
same,normalized growth,"S. cerevisiae deletion strains, locus YDR477W, strain SNF1, active compounds read low",0.572 (active)
same,normalized growth,"S. cerevisiae deletion strains, locus YER123W, strain YCK3, active compounds read low",0.75
same,normalized growth,"S. cerevisiae deletion strains, locus YER133W, strain GLC7, active compounds read low",0.863
same,normalized growth,"S. cerevisiae deletion strains, locus YFL009W, strain cdc4, active compounds read low",0.967
same,normalized growth,"S. cerevisiae deletion strains, locus YFL029C, strain CAK1, active compounds read low",0.959
same,normalized growth,"S. cerevisiae deletion strains, locus YFR003C, strain YPI1, active compounds read low",0.964
same,normalized growth,"S. cerevisiae deletion strains, locus YFR019W, strain FAB1, active compounds read low",0.99
same,normalized growth,"S. cerevisiae deletion strains, locus YFR028C, strain CDC14, active compounds read low",0.949
same,normalized growth,"S. cerevisiae deletion strains, locus YGR040W, strain KSS1, active compounds read low",0.832
same,normalized growth,"S. cerevisiae deletion strains, locus YGR052W, strain FMP48, active compounds read low",0.779
same,normalized growth,"S. cerevisiae deletion strains, locus YGR092W, strain DBF2, active compounds read low",0.154 (active)
same,normalized growth,[2],0.198 (active)
same,normalized growth,"S. cerevisiae deletion strains, locus YHR079C, strain IRE1, active compounds read low",0.181 (active)
same,normalized growth,"S. cerevisiae deletion strains, locus YHR082C, strain KSP1, active compounds read low",0.838
same,normalized growth,"S. cerevisiae deletion strains, locus YHR205W, strain SCH9, active compounds read low",0.695
same,normalized growth,"S. cerevisiae deletion strains, locus YIL147C, strain SLN1, active compounds read low",0.973
same,normalized growth,"S. cerevisiae deletion strains, locus YJL095W, strain BCK1, active compounds read low",0.345 (active)
same,normalized growth,"S. cerevisiae deletion strains, locus YJL128C, strain PBS2, active compounds read low",0.948
same,normalized growth,"S. cerevisiae deletion strains, locus YJL157C, strain FAR1, active compounds read low",0.612 (active)
same,normalized growth,"S. cerevisiae deletion strains, locus YJR016C, strain ILV3, active compounds read low",0.969
same,normalized growth,"S. cerevisiae deletion strains, locus YJR066W, strain TOR1 (second series), active compounds read low",0.14 (active)
same,normalized growth,"S. cerevisiae deletion strains, locus YJR066W, strain TOR1, active compounds read low",0.486
same,normalized growth,"S. cerevisiae deletion strains, locus YKL048C, strain ELM1, active compounds read low",0.91
same,normalized growth,"S. cerevisiae deletion strains, locus YKL067W, strain YNK1, active compounds read low",0.713 (active)
same,normalized growth,"S. cerevisiae deletion strains, locus YKL101W, strain HSL1, active compounds read low",0.59 (active)
same,normalized growth,"S. cerevisiae deletion strains, locus YKL193C, strain SDS22, active compounds read low",0.963
same,normalized growth,"S. cerevisiae deletion strains, locus YKL203C, strain TOR2, active compounds read low",0.913
same,normalized growth,"S. cerevisiae deletion strains, locus YLR113W, strain HOG1, active compounds read low",0.677 (active)
same,normalized growth,"S. cerevisiae deletion strains, locus YLR133W, strain CKI1, active compounds read low",0.592 (active)
same,normalized growth,"S. cerevisiae deletion strains, locus YLR403W, strain SFP1, active compounds read low",0.884
same,normalized growth,"S. cerevisiae deletion strains, locus YML070W, strain DAK1, active compounds read low",0.887
same,normalized growth,"S. cerevisiae deletion strains, locus YMR001C, strain CDC5, active compounds read low",0.949
same,normalized growth,"S. cerevisiae deletion strains, locus YMR205C, strain PFK2 (second series), active compounds read low",0.666 (active)
same,normalized growth,"S. cerevisiae deletion strains, locus YMR277W, strain FCP1, active compounds read low",0.957
same,normalized growth,"S. cerevisiae deletion strains, locus YNL006W, strain LST8, active compounds read low",0.96
same,normalized growth,"S. cerevisiae deletion strains, locus YNL020C, strain ARK1, active compounds read low",0.492 (active)
same,normalized growth,"S. cerevisiae deletion strains, locus YNL161W, strain CBK1, active compounds read low",0.959
same,normalized growth,"S. cerevisiae deletion strains, locus YNL183C, strain NPR1, active compounds read low",0.5 (active)
same,normalized growth,"S. cerevisiae deletion strains, locus YNL207W, strain RIO2, active compounds read low",0.955
same,normalized growth,"S. cerevisiae deletion strains, locus YNL222W, strain SSU72, active compounds read low",0.963
same,normalized growth,"S. cerevisiae deletion strains, locus YNL307C, strain MCK1 (second series), active compounds read low",0.286 (active)
same,normalized growth,"S. cerevisiae deletion strains, locus YOL078W, strain AVO1, active compounds read low",0.966
same,normalized growth,"S. cerevisiae deletion strains, locus YOL136C, strain PFK27, active compounds read low",0.805
same,normalized growth,"S. cerevisiae deletion strains, locus YOR061W, strain CKA2, active compounds read low",0.821
same,normalized growth,"S. cerevisiae deletion strains, locus YOR119C, strain RIO1, active compounds read low",0.877
same,normalized growth,"S. cerevisiae deletion strains, locus YOR231W, strain MKK1, active compounds read low",0.29 (active)
same,normalized growth,"S. cerevisiae deletion strains, locus YOR329C, strain SCD5, active compounds read low",0.959
same,normalized growth,"S. cerevisiae deletion strains, locus YPL031C, strain PHO85, active compounds read low",0.512 (active)
same,normalized growth,"S. cerevisiae deletion strains, locus YPL153C, strain RAD53, active compounds read low",0.57 (active)
same,normalized growth,"S. cerevisiae deletion strains, locus YPL204W, strain HRR25, active compounds read low",0.723
same,normalized growth,"S. cerevisiae deletion strains, locus YPL209C, strain IPL1, active compounds read low",0.964
same,normalized growth,"S. cerevisiae deletion strains, locus YPL256C, strain CLN2, active compounds read low",0.558 (active)
same,normalized growth,"S. cerevisiae deletion strains, locus YPR025C, strain CCL1, active compounds read low",0.954
same,normalized growth,"S. cerevisiae deletion strains, locus YPR106W, strain ISR1, active compounds read low",0.959
same,normalized growth,"S. cerevisiae deletion strains, locus YPR111W, strain DBF20, active compounds read low",0.974
same,normalized growth,"S. cerevisiae deletion strains, strain NNK1, active compounds read low",0.974
same,normalized growth,"S. cerevisiae deletion strains, strain TSCII, active compounds read low",0.943
CC(=O)c1csc(-c2ccc(C(F)(F)F)cc2)n1,normalized growth,"S. cerevisiae deletion strains, locus YAL013W, strain DEP1, active compounds read low",0.947
same,normalized growth,"S. cerevisiae deletion strains, locus YBR229C, strain ROT2, active compounds read low",0.965
same,normalized growth,[1],0.977
same,normalized growth,"S. cerevisiae deletion strains, locus YDR150W, strain NUM1, active compounds read low",0.977
same,normalized growth,"S. cerevisiae deletion strains, locus YEL061C, strain CIN8, active compounds read low",0.967
same,normalized growth,"S. cerevisiae deletion strains, locus YGR078C, strain PAC10, active compounds read low",0.949
same,normalized growth,[2],0.761
same,normalized growth,"S. cerevisiae deletion strains, locus YHR087W, strain rtc3, active compounds read low",0.964
same,normalized growth,"S. cerevisiae deletion strains, locus YJR043C, strain POL32, active compounds read low",0.988
same,normalized growth,"S. cerevisiae deletion strains, locus YJR075W, strain HOC1, active compounds read low",0.928
same,normalized growth,"S. cerevisiae deletion strains, locus YKL190W, strain CNB1, active compounds read low",0.994
same,normalized growth,"S. cerevisiae deletion strains, locus YLR039C, strain RIC1, active compounds read low",0.882
same,normalized growth,"S. cerevisiae deletion strains, locus YLR058C, strain SHM2 (second series), active compounds read low",0.955
same,normalized growth,"S. cerevisiae deletion strains, locus YLR085C, strain ARP6, active compounds read low",0.762 (active)
same,normalized growth,"S. cerevisiae deletion strains, locus YLR262C, strain YPT6, active compounds read low",0.943
same,normalized growth,"S. cerevisiae deletion strains, locus YML094W, strain GIM5, active compounds read low",0.898
same,normalized growth,"S. cerevisiae deletion strains, locus YMR219W, strain ESC1, active compounds read low",0.977
same,normalized growth,"S. cerevisiae deletion strains, locus YMR263W, strain SAP30, active compounds read low",0.979
same,normalized growth,"S. cerevisiae deletion strains, locus YNL128W, strain TEP1, active compounds read low",0.99
same,normalized growth,"S. cerevisiae deletion strains, locus YNL153C, strain GIM3, active compounds read low",0.954
same,normalized growth,"S. cerevisiae deletion strains, locus YNL298W, strain CLA4 (second series), active compounds read low",0.911
same,normalized growth,"S. cerevisiae deletion strains, locus YNL322C, strain KRE1, active compounds read low",0.971
same,normalized growth,"S. cerevisiae deletion strains, locus YNR030W, strain Alg12, active compounds read low",0.943
same,normalized growth,"S. cerevisiae deletion strains, locus YPL055C, strain LGE1, active compounds read low",0.892
same,normalized growth,"S. cerevisiae deletion strains, locus YPL241C, strain CIN2, active compounds read low",0.841 (active)
same,normalized growth,"S. cerevisiae deletion strains, locus YPR135W, strain CTF4, active compounds read low",0.658
same,normalized growth,"S. cerevisiae strains, strain wild type, active compounds read low",0.997
